What all share (parameters): scale not given: direction of the effect not stated beside the values
The target of assay [1] is Protein translocase subunit SecA (Escherichia coli (strain K12)) (UniProt P10408). Briefly: Assay to Identify E. coli SecA ATPase Inhibitors. In kind it is functional. Conditions: 30 µM.
The target of assay [2] is T1, Ubiquitin-activating enzyme e1, putative (Leishmania donovani (strain BPK282A1)) (UniProt E9BSI1).
T1 sequence (whole entry): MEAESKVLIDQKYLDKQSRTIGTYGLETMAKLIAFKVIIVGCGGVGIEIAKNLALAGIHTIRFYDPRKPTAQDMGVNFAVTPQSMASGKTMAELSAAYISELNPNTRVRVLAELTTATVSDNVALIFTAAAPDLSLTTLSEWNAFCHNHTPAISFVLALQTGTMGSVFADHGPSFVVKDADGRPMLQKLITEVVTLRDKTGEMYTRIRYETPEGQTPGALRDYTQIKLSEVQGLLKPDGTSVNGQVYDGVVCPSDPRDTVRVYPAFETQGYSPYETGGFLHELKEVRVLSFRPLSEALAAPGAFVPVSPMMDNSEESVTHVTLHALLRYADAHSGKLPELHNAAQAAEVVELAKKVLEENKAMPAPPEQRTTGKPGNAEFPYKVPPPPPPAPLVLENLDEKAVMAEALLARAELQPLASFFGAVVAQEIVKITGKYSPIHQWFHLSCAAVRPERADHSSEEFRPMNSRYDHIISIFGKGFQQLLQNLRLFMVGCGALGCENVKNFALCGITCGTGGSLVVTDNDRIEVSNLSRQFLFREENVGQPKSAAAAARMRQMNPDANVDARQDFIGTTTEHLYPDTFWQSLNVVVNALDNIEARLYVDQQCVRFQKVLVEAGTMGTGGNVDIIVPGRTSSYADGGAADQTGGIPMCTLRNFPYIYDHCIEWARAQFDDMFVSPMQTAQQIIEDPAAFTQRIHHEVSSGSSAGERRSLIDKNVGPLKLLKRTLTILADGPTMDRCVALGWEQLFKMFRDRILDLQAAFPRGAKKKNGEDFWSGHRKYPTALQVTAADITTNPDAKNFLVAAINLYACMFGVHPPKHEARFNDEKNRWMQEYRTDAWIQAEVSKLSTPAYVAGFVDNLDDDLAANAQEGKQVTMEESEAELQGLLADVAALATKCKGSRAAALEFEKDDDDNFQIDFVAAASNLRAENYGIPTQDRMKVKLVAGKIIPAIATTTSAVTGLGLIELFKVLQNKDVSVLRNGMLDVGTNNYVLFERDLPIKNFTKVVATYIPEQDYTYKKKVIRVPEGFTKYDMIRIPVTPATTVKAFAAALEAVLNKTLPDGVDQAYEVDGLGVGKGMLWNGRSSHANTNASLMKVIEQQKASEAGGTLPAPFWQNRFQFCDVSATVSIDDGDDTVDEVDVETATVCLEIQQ
Briefly: Leishmania donovani Ubiquitin Activating Enzyme (LdE1). Conditions: 30 µM. In kind it is functional.

The target of assay [3] is AMP-activated protein kinase, AMPK (Homo sapiens) (UniProt P54646+O43741+P54619+Q9UGJ0+Q9Y478+Q13131+Q9UGI9). Nature of the assay: AMP-dependent Kinase enzyme assay. An in vitro enzyme assay that detects ADP turnover that is directly proportional to AMPK activity. This uses naive AMPK that is activated during the assay with MK-8722. The format is functional. Conditions: 30 µM.

Assay [4] concerns the target Sialic acid-binding Ig-like lectin 9 (Homo sapiens) (UniProt Q9Y336). Nature of the assay: Hs-Siglec9 ALPHAscreen SOP 20170721. As to conditions: 10 µM.
Another assay deals with Trypanosoma cruzi. Nature of the assay: Trypanosoma cruzi phosphomannomutase and mannose-1-phosphate guanylyltransferase assay. The format is functional. As to conditions: 10 µM.
For assay [5], the target named is T2, Arginase-2, mitochondrial (Homo sapiens) (UniProt P78540).
T2 sequence (whole entry): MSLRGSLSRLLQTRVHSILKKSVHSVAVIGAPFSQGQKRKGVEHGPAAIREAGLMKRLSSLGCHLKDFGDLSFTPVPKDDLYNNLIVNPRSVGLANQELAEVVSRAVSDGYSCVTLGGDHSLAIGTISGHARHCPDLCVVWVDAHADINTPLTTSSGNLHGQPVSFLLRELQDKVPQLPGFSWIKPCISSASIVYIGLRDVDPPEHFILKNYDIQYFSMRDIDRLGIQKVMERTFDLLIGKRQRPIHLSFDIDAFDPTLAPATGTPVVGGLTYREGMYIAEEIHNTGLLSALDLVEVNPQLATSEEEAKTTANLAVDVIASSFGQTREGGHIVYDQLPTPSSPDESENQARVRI
Nature of the assay: in vitro enzyme assay to detect the production of urea directly proportional to the activity of Arginase II. Further: in the data most compounds retested in dose-response had high values. The format is functional. As to conditions: 33.3 µM.

In assay [6] the target is T3, Proteasome subunit beta (Trypanosoma cruzi) (UniProt O96673).
T3 sequence (whole entry): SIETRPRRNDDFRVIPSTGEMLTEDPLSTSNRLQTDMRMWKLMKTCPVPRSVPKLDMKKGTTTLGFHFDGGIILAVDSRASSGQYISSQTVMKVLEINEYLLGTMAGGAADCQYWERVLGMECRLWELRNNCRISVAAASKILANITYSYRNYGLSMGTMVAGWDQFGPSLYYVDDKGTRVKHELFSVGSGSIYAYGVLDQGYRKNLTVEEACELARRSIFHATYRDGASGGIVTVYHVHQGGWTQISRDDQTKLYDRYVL
Nature of the assay: Trypanosoma cruzi proteasome chymotrypsin-like activity (TcProtChymo) assay. Further: in the data most compounds retested in dose-response had high values. In kind it is functional. Conditions: 9.37 µM.

The species named for another assay is Homo sapiens. Briefly: To identify inhibition of the IFN signalling (Jak-Stat) pathway via expression of an eGFP reporter gene under the control of an IFN-stimulated response element (ISRE) containing MxA promoter. The format is functional. As to conditions: 30 µM.
The target of assay [7] is T4, Tyrosyl-tRNA synthetase, putative (Trypanosoma cruzi (strain CL Brener)) (UniProt Q4DSP6).
T4 sequence (whole entry): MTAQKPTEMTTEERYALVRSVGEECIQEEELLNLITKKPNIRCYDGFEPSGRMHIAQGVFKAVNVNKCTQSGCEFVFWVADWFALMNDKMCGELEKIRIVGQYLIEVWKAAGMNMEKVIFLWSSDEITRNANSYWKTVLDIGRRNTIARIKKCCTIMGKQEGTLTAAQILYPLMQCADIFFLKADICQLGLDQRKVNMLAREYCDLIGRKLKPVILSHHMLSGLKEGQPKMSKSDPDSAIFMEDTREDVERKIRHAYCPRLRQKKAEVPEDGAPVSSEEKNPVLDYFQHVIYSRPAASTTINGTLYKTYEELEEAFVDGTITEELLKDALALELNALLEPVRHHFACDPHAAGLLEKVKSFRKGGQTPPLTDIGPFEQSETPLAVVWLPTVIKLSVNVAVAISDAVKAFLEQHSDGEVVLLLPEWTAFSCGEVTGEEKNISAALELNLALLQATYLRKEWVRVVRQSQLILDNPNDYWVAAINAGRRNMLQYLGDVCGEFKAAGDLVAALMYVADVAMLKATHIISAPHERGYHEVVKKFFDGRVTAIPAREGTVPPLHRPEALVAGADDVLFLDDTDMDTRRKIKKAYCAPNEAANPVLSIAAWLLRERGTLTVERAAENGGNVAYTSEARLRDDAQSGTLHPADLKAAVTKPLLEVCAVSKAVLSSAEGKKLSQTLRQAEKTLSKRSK
Briefly: Trypanosoma cruzi tyrosyl tRNA synthetase (TcYRS) _High Tyrosine SOP. Further: in the data most compounds retested in dose-response had high values. In kind it is functional. Conditions: 30 µM.

Assay [8] deals with T4, Tyrosyl-tRNA synthetase, putative (Trypanosoma cruzi (strain CL Brener)). Nature of the assay: Trypanosoma cruzi tyrosyl tRNA synthetase (TcYRS) SOP. In kind it is functional. As to conditions: 30 µM.
Assay [9] addresses Chromo domain-containing protein 1 (Saccharomyces cerevisiae (strain ATCC 204508 / S288c) (Baker's yeast)) (UniProt P32657). Nature of the assay: ScCHD-1 Enzyme Inhibition Assay. Further: in the data most compounds retested in dose-response had high values. The format is functional. As to conditions: 30 µM.

Molecules are shown by their SMILES. For some of these results: Potency and affinity values are given separately.

Sequence of Protein translocase subunit SecA (Escherichia coli (strain K12)) (P10408 whole entry): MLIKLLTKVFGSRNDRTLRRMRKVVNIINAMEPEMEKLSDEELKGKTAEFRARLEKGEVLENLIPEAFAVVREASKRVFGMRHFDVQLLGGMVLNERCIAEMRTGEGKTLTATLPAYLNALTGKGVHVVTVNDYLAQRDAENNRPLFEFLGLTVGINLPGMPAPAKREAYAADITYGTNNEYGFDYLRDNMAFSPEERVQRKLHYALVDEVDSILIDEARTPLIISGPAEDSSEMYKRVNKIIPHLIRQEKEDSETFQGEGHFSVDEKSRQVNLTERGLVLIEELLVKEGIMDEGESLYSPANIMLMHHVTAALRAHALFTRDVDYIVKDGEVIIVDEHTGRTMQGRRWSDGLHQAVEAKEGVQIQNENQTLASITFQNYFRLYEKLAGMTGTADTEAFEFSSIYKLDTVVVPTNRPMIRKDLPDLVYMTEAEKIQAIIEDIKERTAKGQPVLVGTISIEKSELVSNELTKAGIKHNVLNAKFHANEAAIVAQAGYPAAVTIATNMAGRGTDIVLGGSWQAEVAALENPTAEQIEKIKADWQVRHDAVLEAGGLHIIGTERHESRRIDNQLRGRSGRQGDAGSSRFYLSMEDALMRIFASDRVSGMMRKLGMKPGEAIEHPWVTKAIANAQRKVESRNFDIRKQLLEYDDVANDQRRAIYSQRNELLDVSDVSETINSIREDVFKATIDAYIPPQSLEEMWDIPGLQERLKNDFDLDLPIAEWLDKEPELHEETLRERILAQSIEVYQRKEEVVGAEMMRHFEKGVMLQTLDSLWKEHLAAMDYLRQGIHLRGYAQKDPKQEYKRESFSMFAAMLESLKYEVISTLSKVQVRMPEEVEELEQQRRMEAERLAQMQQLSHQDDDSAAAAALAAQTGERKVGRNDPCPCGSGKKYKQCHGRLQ
Sequence of Sialic acid-binding Ig-like lectin 9 (Homo sapiens) (Q9Y336 whole entry): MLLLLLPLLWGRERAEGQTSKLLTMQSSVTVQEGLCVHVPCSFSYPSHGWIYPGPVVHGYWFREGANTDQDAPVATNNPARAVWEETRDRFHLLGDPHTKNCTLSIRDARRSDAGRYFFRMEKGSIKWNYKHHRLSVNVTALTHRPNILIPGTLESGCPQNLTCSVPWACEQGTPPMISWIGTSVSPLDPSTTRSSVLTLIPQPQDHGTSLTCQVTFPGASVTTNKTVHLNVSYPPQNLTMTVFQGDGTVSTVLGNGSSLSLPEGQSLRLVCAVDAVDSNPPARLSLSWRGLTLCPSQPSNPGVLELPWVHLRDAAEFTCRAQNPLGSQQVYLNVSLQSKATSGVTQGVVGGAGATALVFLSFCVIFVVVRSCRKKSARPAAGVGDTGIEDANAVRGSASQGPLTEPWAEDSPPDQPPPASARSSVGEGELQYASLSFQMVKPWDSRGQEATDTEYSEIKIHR
Sequence of Chromo domain-containing protein 1 (Saccharomyces cerevisiae (strain ATCC 204508 / S288c) (Baker's yeast)) (P32657 whole entry, the tested form may be a part): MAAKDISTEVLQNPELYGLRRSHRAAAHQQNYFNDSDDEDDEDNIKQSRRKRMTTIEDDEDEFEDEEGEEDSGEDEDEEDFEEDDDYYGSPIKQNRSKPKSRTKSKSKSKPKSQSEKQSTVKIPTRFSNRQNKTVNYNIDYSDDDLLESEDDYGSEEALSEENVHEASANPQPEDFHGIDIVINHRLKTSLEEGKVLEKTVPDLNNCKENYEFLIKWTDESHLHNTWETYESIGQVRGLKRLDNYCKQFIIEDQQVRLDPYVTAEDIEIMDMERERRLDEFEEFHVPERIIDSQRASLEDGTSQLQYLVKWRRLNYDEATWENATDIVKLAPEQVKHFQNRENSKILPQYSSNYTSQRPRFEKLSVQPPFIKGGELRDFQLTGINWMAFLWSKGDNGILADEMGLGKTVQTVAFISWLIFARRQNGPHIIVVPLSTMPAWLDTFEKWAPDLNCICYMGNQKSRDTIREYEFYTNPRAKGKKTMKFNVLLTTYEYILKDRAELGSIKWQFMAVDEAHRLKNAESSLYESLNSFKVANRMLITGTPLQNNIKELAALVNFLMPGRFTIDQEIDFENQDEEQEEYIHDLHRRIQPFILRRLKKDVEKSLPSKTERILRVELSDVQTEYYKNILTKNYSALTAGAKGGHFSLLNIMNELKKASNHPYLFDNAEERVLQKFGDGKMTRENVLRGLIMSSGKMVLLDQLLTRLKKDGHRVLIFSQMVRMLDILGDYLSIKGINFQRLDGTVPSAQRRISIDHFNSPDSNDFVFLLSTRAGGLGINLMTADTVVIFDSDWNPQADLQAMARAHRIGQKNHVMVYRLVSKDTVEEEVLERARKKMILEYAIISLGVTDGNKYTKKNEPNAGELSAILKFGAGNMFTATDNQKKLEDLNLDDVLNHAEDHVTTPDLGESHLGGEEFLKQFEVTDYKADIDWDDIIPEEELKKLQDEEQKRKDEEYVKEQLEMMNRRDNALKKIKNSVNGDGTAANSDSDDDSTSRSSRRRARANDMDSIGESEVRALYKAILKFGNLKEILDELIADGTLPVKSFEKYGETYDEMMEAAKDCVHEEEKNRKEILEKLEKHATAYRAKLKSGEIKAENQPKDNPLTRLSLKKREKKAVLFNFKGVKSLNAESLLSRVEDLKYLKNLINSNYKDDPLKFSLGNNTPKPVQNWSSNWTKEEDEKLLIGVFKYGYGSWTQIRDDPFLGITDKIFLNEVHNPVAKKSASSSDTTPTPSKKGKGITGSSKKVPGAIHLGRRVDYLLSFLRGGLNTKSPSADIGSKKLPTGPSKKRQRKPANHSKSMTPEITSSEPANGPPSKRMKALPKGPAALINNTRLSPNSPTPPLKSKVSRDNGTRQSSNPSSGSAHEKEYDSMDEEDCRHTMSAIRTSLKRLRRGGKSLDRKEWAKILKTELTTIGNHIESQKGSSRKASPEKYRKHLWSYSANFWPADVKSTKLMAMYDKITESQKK

As to `CN(C)C(CNS(=O)(=O)c1ccc(F)cc1F)c1cccn1C` (stereo unspecified), the Percent Effect is -6.84% in [1]; 8.22% in assay [2]; 2.21% in assay [3]; -1% in assay [4]; -4.9% in the assay with Trypanosoma cruzi; 2.73% in assay [5]. In addition, the Percent Effect was 10.8% in assay [6]; 13.6% in the assay listed under Homo sapiens; 4.3% in [7]; 12.5% in assay [8]; -4.19% in assay [9].
On to `Cn1cc(C2CCCN2Cc2csc(C(C)(C)C)n2)cn1` (stereo unspecified), for which the Percent Effect in assay [1] is -8.01%; in assay [2], 12.7%; in assay [3], -5.07%; in [4] it was 14.2%; in the assay with Trypanosoma cruzi, 6.33%; in [5] it was -5.32%. Further, the Percent Effect in assay [6] was 4.01%; in the assay filed under Homo sapiens, -16.1%; in assay [7] it was 8.37%; in assay [8], 16.5%; in assay [9] it was -9.19%.
`CCC(C)(NCC(=O)Nc1nc(C)cs1)c1nc(C)cs1` (stereo unspecified): the Percent Effect in assay [1] is 0.0522%; in [2] it was 10.8%; in [3], -10.8%; in assay [4], -1.43%; in the assay on Trypanosoma cruzi it was -3.62%; in assay [5] it was -2.73%. Moreover, the Percent Effect in assay [6] is 7.47%; in the assay listed under Homo sapiens it was 21%; in assay [7], 7.53%; in [8], 13.6%; in assay [9] it was -3.58%.
As for `Cn1nc(C2CCN(C(=O)Cc3cccc(F)c3)CC2)c2cccnc21`, the Percent Effect is -2.77% in assay [1]; -6.76% in assay [2]; 12.2% in assay [3]; 3.61% in assay [4]; 4.35% in the assay with Trypanosoma cruzi; -0.232% in [5]. For the same compound, the Percent Effect in [6] is 6.71%; in the assay filed under Homo sapiens, 14.9%; in assay [7] it was 1.07%; in [8], 6.49%; in [9] it was -3.75%.
Turning to `Cc1nc(C(=O)N2CCCC(n3cncn3)C2)cs1` (stereo unspecified), the Percent Effect was -1.23% in assay [1]; -1.27% in assay [2]; 3.74% in assay [3]; 3.18% in assay [4]; -0.718% in the assay with Trypanosoma cruzi; 2.8% in assay [5]. In addition, the Percent Effect is 4.63% in assay [6]; -1.7% in the assay filed under Homo sapiens; -38.5% in assay [7]; 5.06% in assay [8]; 0.874% in [9].
Take `Cc1ccccc1C(=O)NCc1ccc(N2CCNC(=O)C2)c(F)c1`: the Percent Effect was -3.15% in [1]; 8.11% in assay [2]; -2.71% in [3]; 4.68% in assay [4]; 0.579% with Trypanosoma cruzi; -2.86% in assay [5]. The Percent Effect in assay [6] is 8.97%; in the assay filed under Homo sapiens, -16.3%; in assay [7], 4.76%; in assay [8], 12.2%; in [9], -2.41%.
Consider `Cc1cccc(C2(CNC(=O)CCNS(C)(=O)=O)CCCC2)c1`, for which the Percent Effect was -6.74% in assay [1]; 15.2% in assay [2]; -3.25% in assay [3]; 11.3% in assay [4]; 4.44% in the assay with Trypanosoma cruzi; -11% in assay [5]. For the same compound, the Percent Effect in assay [6] is 6.31%; in the assay listed under Homo sapiens it was -4.41%; in [7] it was 5.42%; in [8] it was 8.86%; in assay [9] it was -5.61%.
For `Cc1noc(C)c1-c1cncc(C2CCCN2Cc2cncnc2)n1` (stereo unspecified), the Percent Effect is -2.17% in assay [1]; 2.67% in assay [2]; 6.8% in assay [3]; -2.83% in [4]; -3.54% with Trypanosoma cruzi; 1.63% in assay [5]. In addition, the Percent Effect in assay [6] was 5.55%; in the assay listed under Homo sapiens, 18.2%; in assay [7] it was 4.25%; in [8], 8.97%; in assay [9], -6.34%.
Regarding `COCC(=O)N(C)Cc1cccc(Cl)c1`, the Percent Effect in assay [1] was -4%; in [2], 10.5%; in assay [3] it was -1.75%; in [4], -3.18%; in the assay on Trypanosoma cruzi, 4.19%; in [5], 0%. For the same compound, the Percent Effect was 2.78% in [6]; 4.21% in the assay filed under Homo sapiens; 1.06% in [7]; 13% in assay [8]; -4.61% in assay [9].
In the case of `Cc1nc(C2CCCN2Cc2nnc(C3CC3)o2)no1` (stereo unspecified), the Percent Effect in [1] is -2%; in assay [2], 2.7%; in assay [3], 4.19%; in assay [4], 3.15%; in the assay with Trypanosoma cruzi, -1.21%; in assay [5], -0.554%. The Percent Effect is 17.2% in assay [6]; 16.6% in the assay filed under Homo sapiens; 9.9% in assay [7]; 18.3% in assay [8]; -3.91% in assay [9].
Consider `Cn1ccnc1CN1CC[C@@H](NS(C)(=O)=O)[C@@H]1Cc1cccnc1`, for which the Percent Effect was -2.5% in assay [1]; 8.11% in assay [2]; -0.0396% in [3]; -7.99% in assay [4]; -6.35% in the assay with Trypanosoma cruzi; -2.23% in assay [5]. In addition, the Percent Effect in assay [6] was 18.6%; in the assay filed under Homo sapiens, 11.3%; in assay [7], 2.16%; in assay [8], 10.3%; in assay [9], -5.81%.

The record behind these values is ChEMBL document CHEMBL3988442, “University of Dundee, Small-Polar-MMV Screening Library” (2021).
